# Test results from PubChem BioAssay (NCI).
# About 79,000 compounds went through this panel and 15% of them were active in at least one assay; those are over-represented in the sample as a whole. Values without a mark were called inactive. Active and inactive are the calls of the source. Cut-off read from the data, not from the text of the source: active = growth inhibition above about 70%; inactive = the rest.
# Key:
# [1] = NCI Yeast Anticancer Drug Screen. Data for the rad52 strain (AID 147);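 note: 0% = growth of vehicle-treated control cultures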; details: S. cerevisiae rad52 mutant growth inhibition, stronger effect = higher value
# Summary of the method: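 Read-out: growth inhibition versus vehicle-treated controls. Cells were a DNA repair-deficient yeast strain treated with compounds.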
# [2] = NCI Yeast Anticancer Drug Screen. Data for the wt1 strain (AID 149);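 note: 0% = growth of vehicle-treated wt1 cultures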; details: S. cerevisiae wt1 strain (SPY 50644) growth inhibition, stronger effect = higher value
# Summary of the method: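 Each compound is tested on wt1 yeast and the loss of growth versus vehicle gives the inhibition value.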
# [3] = NCI Yeast Anticancer Drug Screen. Data for the rad50EPP+ strain (AID 151);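 note: 0% = growth of vehicle-treated control cultures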; details: S. cerevisiae rad50 mutant strain, stronger effect = higher value
# Summary of the method: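 Growth inhibition read against vehicle controls in rad50EPP+ yeast, a strain altered in DNA damage repair, after compound exposure.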
# [4] = NCI Yeast Anticancer Drug Screen. Data for the mgt1 strain (AID 153); details: S. cerevisiae mgt1 mutant growth inhibition, stronger effect = higher value
# Summary of the method: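 mgt1 yeast grown with test compound; read-out is growth inhibition versus vehicle-treated cultures.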
# [5] = NCI Yeast Anticancer Drug Screen. Data for the rad50 strain (AID 155);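 note: 0% = growth of vehicle-only cultures of the same strain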; details: S. cerevisiae rad50 strain growth inhibition, stronger effect = higher value
# Summary of the method: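 Vehicle-treated cultures provide the reference for the growth inhibition reported for compound-exposed, repair-deficient yeast.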
# [6] = NCI Yeast Anticancer Drug Screen. Data for the mec2-1 strain (AID 157); details: S. cerevisiae mec2-1 strain, stronger effect = higher value
# Summary of the method: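 Yeast mec2-1 mutant treated with compound. Readout: growth inhibition vs vehicle controls.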
# [7] = NCI Yeast Anticancer Drug Screen. Data for the rad14 strain (AID 159);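 note: 0% = growth of vehicle-treated control cultures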; details: S. cerevisiae rad14 strain growth inhibition, stronger effect = higher value
# Summary of the method: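 Inhibition of growth is reported for a repair-deficient yeast mutant following compound treatment, calculated relative to cultures that received vehicle.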
# [8] = NCI Yeast Anticancer Drug Screen. Data for the sgs1 mgt1 strain (AID 161);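 note: 0% = growth of cultures given vehicle only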; details: S. cerevisiae sgs1 mgt1 strain, stronger effect = higher value
# Summary of the method: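 Genetically altered yeast, compound exposure, growth inhibition relative to vehicle.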
# [9] = NCI Yeast Anticancer Drug Screen. Data for the CLN2oe strain (AID 163);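 note: 0% = growth of vehicle-only control cultures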; details: S. cerevisiae CLN2oe strain, stronger effect = higher value
# Summary of the method: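 Read-out: yeast growth inhibition, expressed relative to vehicle-only controls. The strain bears an engineered cell-cycle alteration.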
# [10] = NCI Yeast Anticancer Drug Screen. Data for the cln2 rad14 strain (AID 165);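 note: 0% = growth equal to vehicle treated cultures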; details: S. cerevisiae cln2 rad14 strain, stronger effect = higher value
# Summary of the method: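 cln2 rad14 yeast strain; compound exposure; growth inhibition read vs vehicle controls.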
# [11] = NCI Yeast Anticancer Drug Screen. Data for the bub3 strain (AID 167); details: S. cerevisiae bub3 mutant strain, stronger effect = higher value
# Summary of the method: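 Mutant yeast screening strain plus compound; vehicle-treated cultures serve as the 0% inhibition reference.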
# [12] = NCI Yeast Anticancer Drug Screen. Data for the mlh1 strain (AID 171);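 note: 0% = growth of vehicle-treated control cultures of the same strain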; details: S. cerevisiae mlh1 strain growth inhibition, stronger effect = higher value
# Summary of the method: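 Read-out: growth inhibition versus vehicle controls. Strain: engineered yeast with a defined DNA repair or cell cycle defect, compound-treated.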
# [13] = NCI Yeast Anticancer Drug Screen. Data for the sgs1 strain (AID 173);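 note: 0% = growth of vehicle-only control cultures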; details: S. cerevisiae sgs1 mutant, stronger effect = higher value
# Summary of the method: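 Read-out: yeast growth inhibition relative to vehicle controls, following compound exposure of a strain with a defined DNA repair/cell cycle alteration.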
# [14] = NCI Yeast Anticancer Drug Screen. Data for the mlh1 rad18 strain (AID 175); details: S. cerevisiae mlh1 rad18 strain growth inhibition, stronger effect = higher value
# Summary of the method: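 Yeast w/ defined DNA-repair lesions; compound exposure; growth vs vehicle controls → % inhibition.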
# [15] = NCI Yeast Anticancer Drug Screen. Data for the rad18 strain (AID 177); details: S. cerevisiae rad18 mutant growth inhibition, stronger effect = higher value
# Summary of the method: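 Readout: growth inhibition vs vehicle controls. Cells: genetically altered yeast strain, DNA repair defect.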
# [16] = at 5.0 µM (retest, dose inferred, filed as 0.5)
# [17] = at 50.0 µM (retest, dose inferred, filed as 5.0)
structure (smiles),measurement,setting,value
NC(=S)NC(=S)Nc1ccccc1,growth inhibition,[1]; at 1.2 µM,-7%
same,growth inhibition,[1]; at 3.7 µM,-4%
same,growth inhibition,[1]; at 11.0 µM,-3%
same,growth inhibition,[1]; at 33.0 µM,1%
same,growth inhibition,[1]; at 100.0 µM,23%
same,growth inhibition,[2]; at 1.2 µM,-6%
same,growth inhibition,[2]; at 3.7 µM,-5%
same,growth inhibition,[2]; at 11.0 µM,-6%
same,growth inhibition,[2]; at 33.0 µM,0%
same,growth inhibition,[2]; at 100.0 µM,16%
same,growth inhibition,[3]; at 1.2 µM,-6%
same,growth inhibition,[3]; at 3.7 µM,-10%
same,growth inhibition,[3]; at 11.0 µM,-12%
same,growth inhibition,[3]; at 33.0 µM,-12%
same,growth inhibition,[3]; at 100.0 µM,-10%
same,growth inhibition,[4]; at 1.2 µM,-6%
same,growth inhibition,[4]; at 3.7 µM,-3%
same,growth inhibition,[4]; at 11.0 µM,2%
same,growth inhibition,[4]; at 33.0 µM,16%
same,growth inhibition,[4]; at 100.0 µM,80% (active)
same,growth inhibition,[5]; at 1.2 µM,0%
same,growth inhibition,[5]; at 3.7 µM,-47%
same,growth inhibition,[5]; [16],-1%
same,growth inhibition,[5]; at 11.0 µM,18%
same,growth inhibition,[5]; at 33.0 µM,5%
same,growth inhibition,[5]; [17],2%
same,growth inhibition,[5]; at 50.0 µM,23.5%
same,growth inhibition,[5]; at 100.0 µM,79% (active)
same,growth inhibition,[6]; at 1.2 µM,-4%
same,growth inhibition,[6]; at 3.7 µM,-2%
same,growth inhibition,[6]; [16],-2%
same,growth inhibition,[6]; at 11.0 µM,2%
same,growth inhibition,[6]; at 33.0 µM,8%
same,growth inhibition,[6]; [17],10%
same,growth inhibition,[6]; at 50.0 µM,38.5%
same,growth inhibition,[6]; at 100.0 µM,62%
same,growth inhibition,[7]; at 1.2 µM,-6%
same,growth inhibition,[7]; at 3.7 µM,-3%
same,growth inhibition,[7]; at 11.0 µM,0%
same,growth inhibition,[7]; at 33.0 µM,8%
same,growth inhibition,[7]; at 100.0 µM,93% (active)
same,growth inhibition,[8]; [16],-3%
same,growth inhibition,[8]; [17],49%
same,growth inhibition,[8]; at 50.0 µM,82.5% (active)
same,growth inhibition,[9]; at 1.2 µM,-19%
same,growth inhibition,[9]; at 3.7 µM,-22%
same,growth inhibition,[9]; at 11.0 µM,-16%
same,growth inhibition,[9]; at 33.0 µM,-18%
same,growth inhibition,[9]; at 100.0 µM,-13%
same,growth inhibition,[10]; [16],-25%
same,growth inhibition,[10]; [17],8%
same,growth inhibition,[10]; at 50.0 µM,68.7%
same,growth inhibition,[11]; at 1.2 µM,-11%
same,growth inhibition,[11]; at 3.7 µM,-13%
same,growth inhibition,[11]; [16],-13%
same,growth inhibition,[11]; at 11.0 µM,-14%
same,growth inhibition,[11]; at 33.0 µM,-8%
same,growth inhibition,[11]; [17],18%
same,growth inhibition,[11]; at 50.0 µM,34.6%
same,growth inhibition,[11]; at 100.0 µM,34%
same,growth inhibition,[12]; at 1.2 µM,-3%
same,growth inhibition,[12]; at 3.7 µM,0%
same,growth inhibition,[12]; at 11.0 µM,4%
same,growth inhibition,[12]; at 33.0 µM,17%
same,growth inhibition,[12]; at 100.0 µM,85% (active)
same,growth inhibition,[13]; at 1.2 µM,2%
same,growth inhibition,[13]; at 3.7 µM,9%
same,growth inhibition,[13]; at 11.0 µM,24%
same,growth inhibition,[13]; at 33.0 µM,44%
same,growth inhibition,[13]; at 100.0 µM,95% (active)
same,growth inhibition,[14]; [16],-1%
same,growth inhibition,[14]; [17],31%
same,growth inhibition,[14]; at 50.0 µM,77% (active)
same,growth inhibition,[15]; at 1.2 µM,-3%
same,growth inhibition,[15]; at 3.7 µM,-1%
same,growth inhibition,[15]; at 11.0 µM,3%
same,growth inhibition,[15]; at 33.0 µM,21%
same,growth inhibition,[15]; at 100.0 µM,95% (active)
